# Reference: PubChem BioAssay AID488841 (Sanford-Burnham Center for Chemical Genomics, 2010)
# Hit rate of the full screen: of about 1,400 compounds, about 380 (27%) were called active. Some of the results follow. A number with no mark means an inactive call.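 How the source made its calls: active means mean inhibition above 50% across duplicate retests at 10 µM; inactive means the rest.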
# Assay: inhibition of NALP1/ASC/caspase-1 reporter signal in yeast, confirmation, NALP1 inhibitor project, S. cerevisiae, luminescence, single concentration (AID 488841);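 further: plate controls were DMSO in galactose medium for no effect and cells in plain SD medium for full effect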
# Settings: S. cerevisiae NALP1/ASC/Caspase-1 reporter, beta-gal luminescence; at 10 µM; hits give high values
row,SMILES,inhibition
1,CC1CC1C(=O)Nc1nc(-c2ccccc2)cs1 (stereo unspecified),66.7% (active)
2,Clc1ccc(CO/N=C2\CCCc3nonc32)c(Cl)c1,44.9%
3,CCOc1cc(CNCc2ccncc2)cc(Br)c1OCc1ccc(F)cc1,69.7% (active)
4,Cn1cc(CC(=O)Nc2cccc(C#N)c2)c2ccccc21,26.6%
5,Cc1ccccc1Cn1c(=N)n(CC(=O)c2ccc([N+](=O)[O-])cc2)c2ccccc21,49.5%
6,CCCNC(=O)c1cc2c3ccccc3n(C)c2s1,69.2% (active)
7,COC(=O)/C(=N/Nc1ccc(C)cc1)N1CCCc2ccccc21,32%
8,N#CC1(C#N)CC(C=O)=C(N)C1(C#N)CC(=O)C12CC3CC(CC(C3)C1)C2 (stereo unspecified),36.1%
9,COc1ccc(CN2CC(C(=O)NCCN3CCN(c4ccccc4F)CC3)CC2=O)cc1 (stereo unspecified),32%
10,Cc1nc(NC(=O)CCc2ccccc2)ccc1Br,64% (active)
11,Cn1cc(S(=O)(=O)N2CCN(c3cccc(C(F)(F)F)c3)CC2)c(=O)n(C)c1=O,7.85%
12,CC1CCCCC1NC(=O)/C(C#N)=C/c1ccccc1F (stereo unspecified),39.8%
13,N#Cc1cnn(-c2ncnc3sc4c(c23)CCCC4)c1N,33.3%
14,COc1ccc(CCNC(=O)CN2CCC(C)CC2)cc1OC,22.5%
15,OC(CN1CCCCC1)Cn1c2ccc(Cl)cc2c2cc(Cl)ccc21 (stereo unspecified),52.5% (active)
16,O=S(=O)(CC(CN1CCCC1)N1CCCC1)c1ccc2ccccc2c1 (stereo unspecified),21.4%
17,Cc1cccc(/C(N)=N/OC(=O)c2ccc(Cl)cc2Cl)c1,21.6%
18,C=C(C(=O)c1ccccc1)C(C)C(=C)C(=O)c1ccccc1,59.5% (active)
19,COc1ccc(OC)c(N/C(=N/C(=S)Nc2ccccc2)Nc2nc(C)cc(C)n2)c1,30.3%
20,Cc1ccc(Sc2nnc(Cc3ccccc3)c3ccccc23)cc1,38.2%
21,CN(C)/C=N/n1cnc2ccccc2c1=O,23.6%
22,O=C(NCCCN1CCc2ccccc2C1)Nc1ccc(Br)cc1,25.1%
23,CCOc1ccc(C(=O)NC(=S)Nc2ccccc2N2CCCCC2)cc1[N+](=O)[O-],43.9%
24,COC(=O)c1c(NC(=O)C2CCCO2)sc2c1CCC2 (stereo unspecified),39.9%
25,CC1(C)COC(/C=C/c2ccc([N+](=O)[O-])cc2)=N1,74.7% (active)
26,C/C(=N\NC(=O)Cc1csc(N2CCOCC2)n1)c1ccccc1,24.6%

row,SMILES,inhibition
1,CC(C)(C)c1nnc(N/N=C/c2cc(Br)ccc2O)n(N)c1=O,53.5% (active)
2,CCN(CC)S(=O)(=O)c1cccc(C(=O)Oc2cccc(NC(=O)c3cccs3)c2)c1,36%
3,Cn1cc(C(=O)NCc2ccc(F)cc2)c(=O)c2cc(S(=O)(=O)N3CCCCC3)ccc21,32.6%
4,Cc1nnc(-c2ccccc2)o1,31.1%
5,O=C(N/N=C/c1cc(Cl)ccc1O)c1ccc(Br)cc1,43.6%
6,CCCCNC(=O)C(=O)N/N=C/c1cccc(Br)c1,45.6%
7,CCn1c(N2CCN(C(=O)C34CC5CC(CC(C5)C3)C4)CC2)nc2ccccc21,44.6%
8,O=C1CSC(=S)N1c1cccc(O)c1,99% (active)
9,Cc1csc(NC(=O)CCc2ccc(S(=O)(=O)N3CCOCC3)cc2)n1,30.4%
10,O=C(CSC1=NS(=O)(=O)c2ccccc21)Nc1ccccc1,37%
11,COc1ccc(C(=O)Cn2c(C(=O)/C=C/c3ccccc3)nc3ccccc32)cc1,25.8%
12,CCCCN(CC)S(=O)(=O)c1ccccc1,-8.3%
13,CC1CCCN(c2nc(NCc3ccco3)nc(N)c2[N+](=O)[O-])C1 (stereo unspecified),55.1% (active)
14,CC(C)(C)n1nc(-c2ccc(F)cc2)c2c(N)ncnc21,91.7% (active)
15,Cc1ncc(S(=O)(=O)c2ccccc2)c(-c2ccccc2Cl)n1,10.2%
16,O=C(COC(=O)CCSc1ccccc1)NCc1ccccc1Cl,22.2%
17,O=C(/C=C\Nc1cccc(F)c1)c1cccs1,31.6%
18,CCCCCCOc1ccc(OC(=O)c2ccncc2)cc1,24.9%
19,CCc1cccc(OCCN2CCCC2)c1,29.9%
20,Cc1ccc2nc(Cl)c(C3CC(c4cccs4)=NN3C(=O)CCCC(=O)O)cc2c1 (stereo unspecified),33.7%
21,CC(C)Oc1ccc2c(=O)c(-c3ccccc3)coc2c1,66.2% (active)
22,CCCCCCCCCCCCCCCC[n+]1ccc(/C=N/O)cc1,82% (active)
23,CCC(C)C(=O)N1c2ccccc2C(=C2SC(C(=O)OC)=C(C(=O)OC)S2)C(=S)C1(C)C (stereo unspecified),40%
24,CCn1cc(C(=O)O)c(=O)c2cc(F)c(N3CCNCC3)cc21,27.4%
25,Cc1ccc(S(=O)(=O)c2nc(C)oc2NCc2ccccc2)cc1,35%
